# HCMV antiviral = blocks human cytomegalovirus replication | HFF cells, HCMV-luciferase reporter, 72 h; stronger effect = lower value | AID 1259415 | actives 4.5% (n = 410,000) | activity change, negative = inhibition, % at 57.5 µM; in the data active = activity change below about -60%; inconclusive = no clear call, values can overlap the other calls; inactive = above about -39%
#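 Screen run at 2 compound doses on HFFs infected with reporter HCMV, MOI 1 PFU/cell. Luciferase activity from cell lysates at 72 h post infection gave inhibition relative to buffer-only and Salinomycin wells.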
# Vaccinia Venus = vaccinia inhibition (Venus reporter); Potency, µM (highest dose often 36.5 µM), for inactives: at the highest dose activity change, negative = inhibition, actives largely listed as inhibitors; actives 0.46% (n = 330,000); AID 720580; Vaccinia virus Venus reporter expression, fluorescence; calls by dose curve; tested in A549 cells; also: potency is read from the fitted curve at half-maximal effect; nearly all actives have a fitted effect of over 30% in size
# FMDV antiviral = foot and mouth disease virus antiviral activity | actives 1.2% (n = 410,000) | FMDV antiviral cell-based qHTS | Potency, µM (top dose mostly 57.9 µM), for inactives: top-dose activity change, negative = inhibition, actives largely listed as inhibitors; calls by dose curve; tested in HEK293T cells; also: read-out not given here; potency is read from the fitted curve at half-maximal effect; nearly all actives have a fitted effect of over 45% in size
# Marburg entry inh = Marburg virus entry inhibition; AID 540276; Potency, µM (titrated, usually from 37.8 µM), inactives show at the top dose activity change, negative = inhibition, usual class: inhibitors; actives 1.8% (n = 300,000); Marburg virus pseudotyped entry inhibition, cell reporter; calls by dose curve; tested in HEK293 cells; also: potency is read from the fitted curve at half-maximal effect
# Vaccinia mCherry = inhibitors of vaccinia virus infection (mCherry reporter signal); Vaccinia virus mCherry reporter infection, fluorescence; Potency, µM (highest dose often 36.5 µM), for inactives: top-dose activity change, negative = inhibition, actives largely listed as inhibitors; actives 0.63% (n = 310,000); calls by dose curve; tested in A549 cells; also: potency is read from the fitted curve at half-maximal effect; nearly all actives have a fitted effect of over 35% in size
# Lassa entry inh = inhibitors of Lassa virus binding or cell entry. actives 1.2% (n = 300,000). Lassa virus pseudotype entry inhibition, cell reporter. Potency, µM (titrated, usually from 37.9 µM), for inactives: at the highest dose activity change, negative = inhibition, actives largely listed as inhibitors. AID 540256; calls by dose curve; tested in HEK293 cells; also: potency is read from the fitted curve at half-maximal effect; nearly all actives have a fitted effect of over 50% in size
# Numbers without * were called inactive; i = inactive; ? = inconclusive; / = not tested or not shown; ! = not confirmed by another sample; [ ] = remark or other dose. This is a sample that favours compounds with a hit; in the whole collection about 6.5% have one here. % is scaled to controls: 0 for no effect and ±100 for the full control effect.
SMILES,HCMV antiviral,Vaccinia Venus,FMDV antiviral,Marburg entry inh,Vaccinia mCherry,Lassa entry inh
O=C(O)Cn1cnc2c(OCc3ccccc3)ncnc21,5.6,-6.4%,0.0%,/,-13.9%,/
CCCCN(CC)CCNC(=O)c1cc2c(=O)n(CC)c3ccccc3c2s1,78.1,-23.4%,0.0%,?,-20.9%,?
COc1ccccc1-n1nc(-c2ccccc2)c2cnc3cc(C(F)(F)F)ccc3c21,-4.9,-5.6%,-7.0%,-0.8%[46.1 µM],-1.0%,-2.7%[46.1 µM]
CC(=O)NCc1nnc2c3ccccc3c(-c3ccccc3)nn12,21.3,-8.3%,0.8%,6.7%[46.1 µM],i,11.1%[46.1 µM]
COc1cccc(Nc2nnc(SCC(=O)Nc3sccc3C(N)=O)s2)c1,?,/,15.8µM*,/,/,/
CCC(C)NC(=O)c1ccc(NC(=O)C2=C(C)OCCS2)cc1 (stereo not given),-61.5*,-2.7%,5.5%,-7.6%,-4.1%,?
Cc1cccc(NC(=O)c2ccc(N3C(=O)C4C5C=CC(C6CC56)C4C3=O)cc2)c1 (stereo not given),35.6,/,25.1µM*,/,/,/
O=C(Nc1ccc(Br)cc1)c1cccc(N2C(=O)C3C4CCC(C4)C3C2=O)c1 (stereo not given),-81.3*,-24.5%,39.8µM*,?,-26.1%,?
CSCC[C@H](NC(=O)c1ccc(Cl)c([N+](=O)[O-])c1)c1nc2ccccc2[nH]1,23.0,-7.7%,?,10µM*,-18.0%,-29.1%
CC(=O)N(Cc1cccnc1)c1nc2c(F)cc(F)cc2s1,0.0,-17.0%,-5.8%,/,-18.8%,-16.1%[46.1 µM]
Cc1ccccc1Cn1nnc(-c2ccc(F)cc2)n1,-75.2*,-12.7%,18.0%,10.1%[46.1 µM],-16.1%,?
COc1ccccc1-c1cc(C(F)(F)F)nc(S(=O)(=O)CCCC(=O)O)n1,-14.1,/,25.1µM*,?,/,7.3%
CN(C)S(=O)(=O)c1ccc(C(=O)Nc2nc(-c3cc4ccccc4o3)cs2)cc1,-69.2*,/,?,?,/,?
CCNC(=S)N1CCN(Cc2ccc3c(c2)OCO3)CC1,-21.7,/,14.5%,/,/,/
Cc1ccc(-c2nnc(SCC(=O)N/N=C/c3c(C)nn(-c4ccccc4)c3C)n2-c2ccc(C)cc2)cc1,-39.1,-1.3%,?,?,37.1%,7.08µM*
Cn1c(=O)c2c(nc(Sc3ncccn3)n2Cc2ccc(Cl)cc2)n(C)c1=O,-61.0*,-15.2%,?,/,-7.6%,/
Cc1cccc(-n2c(SCC(=O)Nc3ccccc3Cl)nc3n[nH]c(C)c3c2=N)c1,-61.6*,-25.7%,?,/,-21.4%,-1.1%[46.1 µM]
C/C(O)=C(/C#N)c1nc2ccccc2[nH]1,-21.6,?,-12.7%,4.0%[46.1 µM],/,6.4%
CC(NC(=O)c1cc(F)ccc1F)c1nnc2n1CCN(Cc1cccs1)CC2 (stereo not given),/,-6.7%,0.8%,/,-17.1%,/
c1ccc(-c2noc(-c3ccccc3-c3ccccc3)n2)cc1,2.9,-10.9%,-1.9%,-21.7%[46.1 µM],-22.3%,10.1%
Nc1[nH]n2c(=O)cc(-c3ccccc3)nc2c1N=Nc1ccc(S(N)(=O)=O)cc1,-8.9,-5.8%,-4.7%,4.9%[46.1 µM],-0.7%,-1.8%
COC1C=CC23c4cc5c(cc4CN(CC2O)C3C1)OCO5 (stereo not given),/,1.78µM*,?,/,1.26µM*,/
O=C(O)c1ccc(N/N=C/c2ccc(C(F)(F)F)cc2)cc1,-30.5,-12.8%,?,1.58µM*,-9.1%,1.26µM*
COC1=C[C@@H](C(=O)N[C@H]2CCCC[C@H]2NC(C)=O)[C@@H](C)[C@H](c2ccccc2)CC1=O,/,/,/,?,/,7.1%[14.3 µM]
Cc1[nH]c(=O)c(C(=O)/C=C/c2ccccc2F)c2c1CCCC2,-101.9*,/,14.1µM*,11.6µM*,/,10.3µM*
SMILES,HCMV antiviral,Vaccinia Venus,FMDV antiviral,Marburg entry inh,Vaccinia mCherry,Lassa entry inh
O=C(NC1CCCCCC1)c1c(O)c2cccc3c2n(c1=O)CCC3,/,/,/,0.1%,/,/
Cc1ccc(NC(=O)Cn2c(=O)n(-c3ccc(CC(=O)NCC4CCCO4)cc3)c(=O)c3ccccc32)cc1 (stereo not given),0.8,-2.4%,-1.2%,22.7%[46.1 µM],-8.1%,23.8%[46.1 µM]
COc1ccc(-c2cc(NC=O)c3ncc(-c4cccc(C(=O)NCCN(C)C)c4)n3c2)cc1,-65.6*,-15.7%,-4.9%,/,9.4%,/
C[C@@H]1[C@@H](c2ccccc2)Cc2nc3ccccc3nc2C[C@H]1C(=O)N1CCCC1,/,/,/,-14.8%[14.2 µM],/,/
Clc1ccc(OCc2nnc(SCCN3CCCCC3)n2Cc2ccco2)cc1,-0.5,/,-10.9%,25.9µM*!,/,-21.4%
Nc1cc(C(=O)OCC(=O)N2CCC(Cc3ccccc3)CC2)ccc1Cl,-64.6*,/,-18.1%,/,/,/
COc1ccc(OC)c(NC(=O)CSC2=Nc3ccccc3C3=NC(CCC(=O)NCc4ccco4)C(=O)N23)c1 (stereo not given),3.9,-15.1%,?,/,-14.7%,?
O=C(c1cc(F)ccc1F)C1CCCN(Cc2cccn2-c2ccccn2)C1 (stereo not given),-32.4,/,18.2%,/,/,/
CC(=O)c1ccc2c(c1)C1C(Cl)C(Sc3ccccc3[N+](=O)[O-])CC1C(c1ccccc1[N+](=O)[O-])N2 (stereo not given),-87.9*,-23.2%,-24.5%,?,-16.3%,?
CCOc1ccccc1NC(=O)C1CCCN(c2ncnc3onc(-c4ccc(F)cc4)c23)C1 (stereo not given),-22.0,-11.5%,-21.4%,/,-7.8%,-20.6%[46.1 µM]
COc1ccc(-c2[nH]c(-c3ccc(F)cc3)nc2SCC(=O)Nc2ccc(OC)c(OC)c2)cc1,-33.6,-8.3%,-14.7%,?,-10.2%,-26.7%[46.1 µM]
COc1ccc(CC(=O)Nc2ccc3nc(Nc4ccc(OC)cc4)cc(C)c3c2)cc1,-86.3*,-18.0%,-28.9%,/,-24.6%,10.7%[46.1 µM]
CCN=C1NN=C(c2ccc(C)cc2)CS1,10.8,-0.2%,/,?,i,?
CCOc1ccc(NC(=O)CC2C(=O)OCCN2CC)cc1 (stereo not given),17.9,13.6%,14.6%,13.4%[46.1 µM],6.8%,-5.5%[46.1 µM]
COc1ccc(-c2cc3c(nn2)-c2ccccc2C3=O)cc1,-16.2,2.2%,10µM*,?,-2.5%,?
CCc1ccc(C(=O)OCC(=O)c2c(N)n(CC(C)C)c(=O)n(C)c2=O)cc1,-64.8*,-15.0%,?,?,-22.4%,?
Cc1ccc(OCCNC(=O)c2ccc(COc3ccccc3)o2)cc1,-21.0,-12.5%,-4.7%,-3.9%,-5.2%,?
Oc1cccc(Nc2nccc3[nH]c(-c4ccccc4)cc23)c1,-7.2,/,/,/,/,/
COc1cccc(CNC(=O)c2ccc3c(c2)c(C)c(C)n3Cc2ccccc2)c1OC,?,-4.8%,-5.2%,/,-12.3%,?
COc1ccc(Oc2c(Cl)cnn(-c3ccc(Cl)c(Cl)c3)c2=O)cc1,28.2,-28.8%,28.2µM*,?,/,?
CCOC(=O)Cn1nc(N2CCN(c3ccc(F)cc3)CC2)ccc1=O,-8.4,4.3%,34.0%,18.2%[46.1 µM],-0.9%,7.7%[46.1 µM]
Cc1ccc2c(c1)c(=O)c1ccccc1n2CCCC(=O)Nc1ccc(C)c(F)c1,-73.5*,?,0.0%,/,?,?
NC(N)=N/N=C/c1ccc(OCc2ccccc2)c(OCc2ccccc2)c1,-102.7*,-14.8%,28.4%,?,?,?
Cc1cc(C2=NNC(=NC3CC3)SC2)c(C)n1-c1c(C)n(C)n(-c2ccccc2)c1=O,39.9,3.3%,13.6%,-17.8%[46.1 µM],i,7.4%
Cc1ccc(-c2nnc(SCC(=O)N/N=C/c3ccc(C)s3)n2-c2ccccc2)cc1,-35.0,-20.6%,0.0%,?,-28.5%,15.8µM*
CCCCc1c(-c2cccc(Br)c2)ncn1CCc1ccccc1OC,-100.5*,-16.7%,?,/,-15.9%,/

# Screening results from PubChem.
